Results filed as inconclusive are left out. Active and inactive are the calls of the source. Unless noted, calls come from the whole dose curve; as a rule, active = well fitted curve in the direction sought with a large enough effect; inconclusive = small, poorly fitted or top-dose-only effect, or another doubt; inactive = no such curve, though single readings can be large; an effect the other way counts as inactive or inconclusive.
Tests used:
[1] = AP1 Signaling Pathway (AID 357; active = well fitted curve in either direction with a large enough effect, not every such curve was filed as active; note: % is set by controls: 0 for no effect and ±100 for the full control effect); conditions: ME-180 AP-1-bla reporter, EGF-induced, beta-lactamase ratio, 5 h; at 17.2 µM (top of the series) unless noted
In short: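 ME-180 cells with beta-lactamase reporter under AP-1 response element, stimulated with EC50 EGF; compounds tested in titration series, 5 h at 37 °C. CCF4 substrate added 2.5 h at room temperature; 460/530 nm emission ratio gave %activity and AC50.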

[2] = NFAT Signaling Pathway (AID 444; active = well fitted curve in either direction with a large enough effect, not every such curve was filed as active;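 note: carbachol stimulus at about its EC50 of 1 µM final; % is set by controls: 0 for no effect and ±100 for the full control effect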); conditions: Jurkat NFAT-bla M1, carbachol, beta-lactamase ratio, 5 h
In short: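 Jurkat cells with NFAT-driven β-lactamase reporter and co-expressed M1 receptor, stimulated with carbachol (final 1 uM, ~EC50), compound titration, 5 h at 37 °C. CCF4 loaded 1 h at RT; 460/530 nm ratio gave %activity and AC50.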

[3] = Stat Signaling Pathway (AID 446; active = well fitted curve in either direction with a large enough effect, not every such curve was filed as active;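 note: ME-180 cervical cancer cells given 40 pM IL-6 alongside compound; SIE-controlled beta-lactamase reporter measured as 460/530 nm FRET emission ratio; % is set by controls: 0 for no effect and ±100 for the full control effect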)
In short: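 Reporter line: ME-180 cervical carcinoma, SIE-beta-lactamase. Treatment: compound with 40 pM IL-6, 5 hrs, 37 C, in low-serum OPTI-MEM with 10 mM HEPES pH 7.3. Detection: 460/530 nm fluorescence.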

[4] = target: Glucocorticoid receptor (Homo sapiens) (UniProt P04150); test: GR-GFP Redistribution (AID 450;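 active = compounds whose dose series gives a full or clear partial fitted curve of increased nuclear translocation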; note: potency is the fitted concentration of half-maximal effect); conditions: U2OS GR-GFP nuclear translocation, laser cytometry, 2 h
[5] = target: Glucocorticoid receptor (Homo sapiens) (UniProt P04150); test: GR-EFC Redistribution (AID 451; calls by dose curve; note: potency is the fitted concentration of half-maximal effect); conditions: CHO-K1 GR-EFC translocation, beta-gal luminescence, 2 h
In short: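 CHO-K1 cells expressing nuclear EA and GR-ED fragments of b-gal; compounds titrated up to 46 uM final, 2 h at 37 C. GR nuclear translocation read as complemented b-gal luminescence after 1 h RT detection.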

[6] = target: Mitogen-activated protein kinase 10 (Mus musculus) (UniProt Q61831); test: JNK3 AlphaScreen Assay (AID 530; active = well fitted curve in either direction with a large enough effect, not every such curve was filed as active;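 note: kinase came from lysate of stimulated human HepG2 cells; signal reports phosphorylation of biotinylated GST-cJun 1-79 at Ser73 with 10 µM ATP; % is set by controls: 0 for no effect and ±100 for the full control effect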)
In short: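 Pre-activated (IL-1β/TNFα) JNK3 in HepG2 lysates phosphorylates biotin-GST-cJun(1-79), 10 uM ATP; anti-phospho-cJun(Ser73) AlphaScreen read at room temperature, pH 7.6 Tris buffer. Compounds pre-incubated 15 min as titrations.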

[7] = target: Lysosomal acid glucosylceramidase (Homo sapiens) (UniProt P04062); test: Glucocerebrosidase-p2 (AID 348; in the data active = potency below about 10 µM; note: potency is the fitted concentration of half-maximal effect); conditions: purified GBA, blue fluorogenic substrate, 40 min
In short: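 Compounds titrated from 0.6 nM upwards against 0.2 nM enzyme in pH 5.9 citric acid/KH2PO4, taurocholate, tween-20; blue fluorogenic substrate 80 uM, 40 min room temperature, stopped and read Ex 365/Em 440 for AC50.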

[8] = Cell Viability - BJ (AID 421; calls by dose curve;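 note: potency is the fitted concentration of half-maximal effect; cells exposed to compound for 40 hours at 37 °C before readout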); conditions: BJ fibroblast viability, qHTS
In short: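 Cytotoxicity as drop in intracellular ATP (CellTiter-Glo, 20 min RT) after 40 hr compound exposure of BJ fibroblasts at 37 °C. Titrations scaled between DMSO and 100 uM tamoxifen, Hill-fitted for AC50.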

[9] = Cell Viability - Jurkat (AID 426;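 active = dose-dependent loss of cell ATP signal giving a full or clear fitted curve, ranked by lower potency value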; note: potency is the fitted concentration of half-maximal effect); conditions: qHTS
In short: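 qHTS, 1536-well; Jurkat E6-1, 5000 cells/well, complete medium; cpd 40 hr, 37 °C; CellTiter-Glo 20 min RT; luminescence. AC50 by Hill fit.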

[10] = Cell Viability - Hek293 (AID 427;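 active = compounds whose dose-response curve shows a full or clear partial loss of cell viability, called from curve shape rather than a numeric limit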;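 note: potency is the fitted concentration of half-maximal effect; cells exposed to compound for 40 hours at 37 °C before reading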); conditions: qHTS
In short: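 Luminescent ATP content (CellTiter-Glo, 20 min at room temperature) was measured after a 40 hr, 37 °C compound exposure of HEK293 cells. AC50 values came from Hill-equation fits of qHTS concentration-response data normalized to DMSO and 100 uM tamoxifen.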

[11] = Cell Viability - HepG2 (AID 433; calls by dose curve;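 note: potency is the fitted concentration of half-maximal effect; potency for ATP loss meaning cytotoxicity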); conditions: qHTS
In short: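 HepG2 hepatocellular carcinoma cells (1500/well) were treated with compounds for 40 h at 37 °C in complete medium; intracellular ATP was read by CellTiter-Glo luminescence. Data were normalized to DMSO and 100 uM tamoxifen, and AC50 came from Hill fits.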

[12] = Cell Viability - MRC5 (AID 434; calls by dose curve;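 note: potency is the fitted concentration of half-maximal effect; potency reflects cytotoxicity seen as loss of intracellular ATP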); conditions: MRC5 lung fibroblast viability, qHTS
In short: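 MRC5 normal human lung fibroblasts, 1500 cells/well, exposed to compound for 40 hr at 37 C. Cellular ATP was read by CellTiter-Glo luminescence; data normalized to DMSO and 100 uM tamoxifen, with AC50 from Hill fits.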

[13] = Cell Viability - SK-N-SH (AID 435; calls by dose curve;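 note: potency is the fitted concentration of half-maximal effect; compound exposure lasted 40 h at 37 °C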); conditions: SK-N-SH neuroblastoma cell viability qHTS
In short: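 SK-N-SH human neuroblastoma cells (1500/well) were exposed to compounds in complete medium for 40 h at 37 °C, and intracellular ATP was then measured by CellTiter-Glo luminescence. AC50 was taken from Hill fits, normalized to DMSO and 100 uM tamoxifen.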

[14] = Cell Viability - N2a (AID 540); conditions: N2a mouse neuroblastoma cell viability; activity change, negative = cytotoxicity: at 92.2 µM (top of the series);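 note: plate controls were DMSO alone for no effect and tamoxifen control for full effect; nearly all actives have a fitted effect of over 45% in size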
In short: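 Luminescent ATP signal (CellTiter-Glo, 20 min at room temperature) served as the viability read-out after N2a cells were treated with compounds for 40 hours at 37 °C. Concentration-response data were fitted to the Hill equation for AC50.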

[15] = Cell Viability - NIH 3T3 (AID 541); conditions: NIH 3T3 cell viability, qHTS; activity change, negative = cytotoxicity: at 92.2 µM (top of the series);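 note: plate controls were DMSO alone for no effect and tamoxifen positive control for full effect; nearly all actives have a fitted effect of over 25% in size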
In short: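 Luminescent ATP signal (CellTiter-Glo) served as the viability read-out after NIH 3T3 cells were exposed to compounds over a concentration range for 40 hr at 37 °C. Hill-equation modelling of concentration-response data gave AC50.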

[16] = Cell Viability - HUV-EC-C (AID 542); note: % is set by controls: 0 for no effect and ±100 for the full control effect; nearly all actives have a fitted effect of over 35% in size
In short: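 qHTS cytotoxicity: HUV-EC-C, 1000 cells/well, 5 hr settle, compound 40 hr 37 °C, CellTiter-Glo, luminescence. AC50 via Hill equation.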

[17] = Cell Viability - H-4-II-E (AID 543); note: % is set by controls: 0 for no effect and ±100 for the full control effect; nearly all actives have a fitted effect of over 35% in size
In short: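 Luminescent ATP signal (CellTiter-Glo) served as the viability read-out, with cytotoxicity seen as a concentration-dependent ATP drop. Cells were treated for 40 hours in complete medium. AC50 values derive from Hill-equation modelling.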

[18] = Cell Viability - SH-SY5Y (AID 544); conditions: SH-SY5Y neuroblastoma cell viability; viability change, negative = cytotoxic: at 92.2 µM (top of the series);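 note: 0% = DMSO alone and -100% = 100 µM tamoxifen; nearly all actives have a fitted effect of over 55% in size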
In short: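 Luminescent ATP read-out (CellTiter-Glo) measures loss of viable SH-SY5Y neuroblastoma cells after 40 hr compound exposure at 37 °C. AC50 values derive from standard Hill modelling of qHTS concentration-response data.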

[19] = Cell Viability - Renal Proximal Tubule (AID 545); conditions: renal proximal tubule cells viability, primary cells of rat origin; activity change, negative = cytotoxicity: at 91.7 µM (top of the series);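 note: 0% = DMSO only and -100% = 100 µM tamoxifen; nearly all actives have a fitted effect of over 40% in size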
In short: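 Primary rat renal proximal tubule cells (1000/well) were treated with compounds for 40 hr at 37 °C in complete medium. Intracellular ATP was measured by CellTiter-Glo luminescence, and AC50 values came from Hill-equation fits of concentration-response data.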

[20] = Cell Viability - Mesenchymal (AID 546); conditions: mesenchymal cells viability, qHTS; activity change, negative = cytotoxicity: at 91.7 µM (top of the series);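 note: cells exposed to compound for 40 hours before reading; 0% = DMSO only and -100% = 100 µM tamoxifen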
In short: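 Human kidney mesenchymal cells from normal renal glomeruli, 1000 cells/well, rested 5 hr at 37 °C, then treated 40 hr at 37 °C in complete medium. Cellular ATP read by CellTiter-Glo luminescence; AC50 from Hill-equation fits.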

Chain of Glucocorticoid receptor (Homo sapiens) (P04150 whole entry, looked up, the tested form may be a part): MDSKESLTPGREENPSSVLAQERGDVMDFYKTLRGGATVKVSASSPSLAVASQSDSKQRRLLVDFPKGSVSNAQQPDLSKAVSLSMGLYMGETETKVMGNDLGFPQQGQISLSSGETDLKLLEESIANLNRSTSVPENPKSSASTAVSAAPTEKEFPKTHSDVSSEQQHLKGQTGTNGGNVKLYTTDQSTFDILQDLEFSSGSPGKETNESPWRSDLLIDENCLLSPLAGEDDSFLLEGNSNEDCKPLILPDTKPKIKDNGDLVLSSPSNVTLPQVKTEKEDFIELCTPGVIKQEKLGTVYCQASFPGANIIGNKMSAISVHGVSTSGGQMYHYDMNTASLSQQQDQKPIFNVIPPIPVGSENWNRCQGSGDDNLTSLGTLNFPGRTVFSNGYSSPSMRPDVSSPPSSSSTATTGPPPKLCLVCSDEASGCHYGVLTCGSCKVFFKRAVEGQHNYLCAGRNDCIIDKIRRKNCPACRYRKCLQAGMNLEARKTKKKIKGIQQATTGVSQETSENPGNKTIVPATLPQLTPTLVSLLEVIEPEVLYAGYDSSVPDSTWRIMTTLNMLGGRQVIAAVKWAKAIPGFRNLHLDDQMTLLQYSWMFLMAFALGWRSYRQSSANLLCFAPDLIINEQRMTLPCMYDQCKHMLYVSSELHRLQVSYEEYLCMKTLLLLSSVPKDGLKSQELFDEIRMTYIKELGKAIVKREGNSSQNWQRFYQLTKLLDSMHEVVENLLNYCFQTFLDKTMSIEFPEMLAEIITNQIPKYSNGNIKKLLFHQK
Chain of Lysosomal acid glucosylceramidase (Homo sapiens) (P04062 whole entry, looked up): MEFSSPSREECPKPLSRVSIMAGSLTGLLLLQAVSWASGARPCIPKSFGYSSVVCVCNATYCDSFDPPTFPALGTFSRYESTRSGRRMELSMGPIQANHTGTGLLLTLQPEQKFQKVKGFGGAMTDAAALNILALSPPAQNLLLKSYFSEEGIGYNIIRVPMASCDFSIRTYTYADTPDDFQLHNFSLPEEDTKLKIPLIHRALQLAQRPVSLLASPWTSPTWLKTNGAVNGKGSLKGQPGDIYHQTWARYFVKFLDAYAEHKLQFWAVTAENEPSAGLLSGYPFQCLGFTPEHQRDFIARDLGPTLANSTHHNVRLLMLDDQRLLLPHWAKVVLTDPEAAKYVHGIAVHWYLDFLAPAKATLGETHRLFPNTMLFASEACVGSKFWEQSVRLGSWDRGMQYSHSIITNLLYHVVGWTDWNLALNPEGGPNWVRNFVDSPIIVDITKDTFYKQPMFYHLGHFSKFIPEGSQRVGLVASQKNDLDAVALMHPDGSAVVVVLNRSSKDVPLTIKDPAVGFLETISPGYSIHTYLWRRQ

CCN(CC)CCOc1ccc(/C(=C(\Cl)c2ccccc2)c2ccccc2)cc1
inactive: activity change, negative = inhibition [1] 9.05% | activity change, negative = inhibition ([2]; at 17.2 µM (top of the series)) -12.4% | outcome [3] | Potency [4] > 20.6 µM | Potency [5] > 20.6 µM | outcome [6]

O=C(O)/C=C(\CC(=O)O)C(=O)O
inactive: Potency [7] > 11.4 µM | activity change, negative = inhibition [1] 3.65% [at 7.69 µM] | activity change, negative = inhibition ([2]; at 7.69 µM (top of the series)) 26.4% | outcome [3] | activity change, negative = inhibition [6] 4.55% [at 11.4 µM]

O=C(CCCCC(=O)Nc1c(I)cc(I)c(C(=O)O)c1I)Nc1c(I)cc(I)c(C(=O)O)c1I
inactive: activity change, negative = inhibition [1] 2.09% | activity change, negative = inhibition ([2]; at 17.2 µM (top of the series)) 0.68% | outcome [3] | Potency [4] > 20.6 µM | Potency [5] > 20.6 µM | outcome [6]

CC(C)N(CCC(=O)c1ccc2ccccc2c1)Cc1ccccc1
inactive: Potency [4] > 46 µM | Potency [5] > 46 µM | outcome [6]

CCCCC(CC)COC(=O)c1ccccc1C(=O)O (stereo not given)
inactive: Potency [8] > 92 µM | Potency [9] > 92 µM | Potency [10] > 92 µM | Potency [11] > 92 µM | Potency [12] > 92 µM | Potency [13] > 92 µM | outcome [6] | Potency [14] | activity change, negative = cytotoxicity [15] 10.8% | Potency [16] | Potency [17] | Potency [18] | Potency [19] | Potency [20]

OCc1c[nH]c2ccccc12
inactive: Potency [8] > 92 µM | Potency [9] > 92 µM | Potency [10] > 92 µM | Potency [11] > 92 µM | Potency [12] > 92 µM | Potency [13] > 92 µM | outcome [6] | Potency [14] | activity change, negative = cytotoxicity [15] 0.242% | Potency [16] | Potency [17] | Potency [18] | Potency [20]

Oc1ccccc1
inactive: Potency [8] > 92 µM | Potency [9] > 92 µM | Potency [10] > 92 µM | Potency [11] > 92 µM | Potency [12] > 92 µM | Potency [13] > 92 µM | outcome [6] | Potency [14] | activity change, negative = cytotoxicity [15] -17.5% | Potency [16] | Potency [17] | Potency [18] | Potency [19] | Potency [20]

O=C(NO)c1ccccc1
inactive: Potency [8] > 92 µM | Potency [10] > 92 µM | Potency [11] > 92 µM | Potency [12] > 92 µM | Potency [13] > 92 µM | outcome [6] | Potency [14] | Potency [16] | Potency [17] | Potency [18] | Potency [19] | Potency [20]

C1=CC2C3C=CC(C3)C2C1 (stereo not given)
inactive: Potency [8] > 92 µM | Potency [9] > 92 µM | Potency [10] > 92 µM | Potency [11] > 92 µM | Potency [12] > 92 µM | Potency [13] > 92 µM | outcome [6] | Potency [14] | Potency [16] | Potency [17] | Potency [18] | Potency [19] | Potency [20]

CC(C)C(C)(C)C(C)(C)C(C)(C)S
inactive: Potency [8] > 92 µM | Potency [9] > 92 µM | Potency [10] > 92 µM | Potency [11] > 92 µM | Potency [12] > 92 µM | Potency [13] > 92 µM | outcome [6] | Potency [14] | activity change, negative = cytotoxicity [15] -18.6% | Potency [16] | Potency [17] | Potency [18] | Potency [19] | Potency [20]
